# Measurements published in PubChem BioAssay AID504882 (Broad Institute, 2011).
# Hit rate of the full screen: of about 1,200 compounds, about 290 (24%) were called active. Roughly 9% stayed inconclusive and do not appear here. How the calls were made is not given here. A selection follows. Results with a measured potency or affinity are listed apart.
# Assay: cytotoxicity in EBV lymphoblastoid cells, dose response, cytotoxicity control, cell-based, plate reader, cherry-picks, set 2 (AID 504882)
# Details: EBV lymphoblastoid cells (LCL) viability; series mostly up to 19.5 µM
row,SMILES,outcome
1,Cc1ccc(S(=O)(=O)N[C@H](C(=O)N2CCC(C(=O)N[C@@H](CC(=O)O)C(=O)O)CC2)C(C)C)cc1,inactive
2,Cc1ccc(C(=O)Nc2ccc3c(c2)OCCO3)cc1,inactive
3,Cc1ccc(NC(=O)c2ccc3c(c2)OCCO3)nc1,inactive
4,COc1ccc(OC)c(NC(=O)COC(=O)COc2ccc(Nc3ccccc3)cc2)c1,inactive
5,Cc1cc(C)c(S(=O)(=O)N2CCN(C(=O)c3ccccc3OCc3c(C)noc3C)CC2)c(C)c1,inactive
6,O=C(NCc1ccccc1Cl)C1CCCN1S(=O)(=O)c1ccc(F)cc1 (centres undefined),inactive
7,Cc1ccc(/C=C/c2nc3ccccc3s2)s1,inactive
8,N/C(=N\OC(=O)c1ccccc1)c1ccccn1,inactive
9,COc1ccc(C=NNc2nc3ccccc3s2)cc1,inactive
10,C[C@@H]1CN([C@@H](C)CO)S(=O)(=O)c2ccc(/C=C/c3ccccc3)cc2O[C@@H]1CN(C)Cc1ccc(C(=O)O)cc1,inactive
11,O=C(NC1=NCCS1)c1cc2ccccc2o1,inactive
12,COc1ccc(C(=O)Nc2nnc(SCC(=O)NC3CC3)s2)cc1,inactive
13,c1ccc(-c2cn3c4c(sc3n2)CCCC4)cc1,inactive
14,Cc1cc(C)n2nc(CC(=O)NC3CCCCCC3)nc2n1,inactive
15,COc1ccc2cc3c(N)nn(C(=O)c4cccc([N+](=O)[O-])c4)c3nc2c1,inactive
16,Cc1nc(SCC(=O)c2cccc([N+](=O)[O-])c2)n[nH]1,inactive
17,CCn1c(SC(C)C)nnc1-c1c[nH]c2ccccc12,inactive
18,CC(=O)c1cccc(NC(=O)Nc2ccc(C(=O)N3CCOCC3)cc2)c1,inactive
19,COc1ccc(-c2csc(Nc3cccc(C)n3)n2)cc1OC,inactive
20,CC[C@]1(C(=O)OC)[C@H]2C(=O)N(Cc3ccccc3)C(=O)[C@H]2[C@H]2CN=C(SCc3ccc(C#N)cc3)N21,inactive
21,COc1ccc(CN2C(=O)c3cccnc3C2Nc2cc(Cl)ccc2OC)cc1 (centres undefined),inactive
22,Clc1ccc(-c2cn3nc4c(nc3n2)CCCC4)cc1,inactive
23,COCCn1c(SCCN2CCOCC2)nc2c1c(=O)[nH]c(=O)n2C,inactive
24,COc1cc2nc(N3CCN(C(=O)C4CCCO4)CC3)nc(N)c2cc1OC (centres undefined),inactive
25,O=C(Nc1ccc2c(c1)C(=O)OC2)c1ccc(C(F)(F)F)cc1,inactive
26,C/C(=N\Nc1ccc(C(F)(F)F)cc1[N+](=O)[O-])C(C)C,inactive

row,SMILES,outcome
1,COC(=O)c1ccc2nc(-c3cccc(N)c3)cn2c1,inactive
2,CCOC(=O)Nc1ccc2c(c1)N(C(=O)CN(C)C)c1ccccc1CC2,inactive
3,COc1ccc(-c2nc(C)ncc2-c2ccccc2)c(O)c1,inactive
4,c1ccc(OCCSc2nnc3sc4ccccc4n23)cc1,inactive
5,COc1ccc(N2C(=O)C(=O)/C(=C(/O)c3ccc(C)cc3)C2c2cccnc2)cc1 (centres undefined),inactive
6,O=C1CCCCC1Sc1nnc(-c2ccc3c(c2)OCO3)o1 (centres undefined),inactive
7,COc1ccc(NC(=O)c2cc3ccccc3oc2=O)cc1,inactive
8,COc1ccc(NC(=O)NCCN2CCc3ccccc3C2)cc1,inactive
9,N#Cc1c(NC(=O)CCCC(=O)O)sc2c1CCCCC2,inactive
10,COC(=O)c1c(NC(=O)c2nn(C)cc2Cl)sc2c1CCCC2,inactive
11,NC(=O)c1sc2nc3c(c(-c4ccccc4)c2c1N)CCC3,inactive
12,Cc1ccc(NC(=O)NNS(=O)(=O)c2ccc(Br)cc2)cc1,inactive
13,O=C(CSc1nc2ccccc2c(=O)n1CCCN1CCOCC1)Nc1ccc(Br)cc1,inactive
14,CC(C)(C)c1ccc(C(=O)N2CCC(=O)N(C(CO)Cc3ccccc3)CC2)cc1 (centres undefined),inactive
15,O=C(N1CCOCC1)N1CCN(S(=O)(=O)c2ccc(Cl)cc2)C1,inactive
16,Cc1cccc(/C=N/NC(=O)CNc2cccc3ccccc23)n1,inactive
17,O=C(O)c1ccc(C=NNC(=O)c2cccc3ccccc23)cc1,inactive
18,COc1ccc(-c2[nH]ncc2/C=N\NS(=O)(=O)c2ccc(Cl)cc2)cc1,inactive
19,CCN(c1ccccc1)S(=O)(=O)c1ccc(Cl)c(NC(=O)Nc2ccc(Cl)cc2C#N)c1,inactive
20,O=[N+]([O-])c1ccc(Cl)c(S(=O)(=O)NCC2CCCO2)c1 (centres undefined),inactive
21,CCOc1ccc(OCc2cccc(C(=O)N3CCCCCC3)c2)cc1,inactive
22,COc1ccc(C(=O)NCCN2CCOCC2)cc1[N+](=O)[O-],inactive
23,COc1cccc(/C=C2\SC(=S)N(CCC(=O)NCCc3ccc(O)cc3)C2=O)c1,inactive
24,COc1ccc(C(=O)NCCNc2nc3cc(C)c(C)cc3cc2C)cc1,inactive
25,COc1ccc(C(=O)Nn2c(SCC(=O)c3ccc(Cl)cc3)nc3ccccc3c2=O)cc1,inactive
26,COc1ccc(-c2cc3c(=O)n(CC(=O)NCCCN4CCN(Cc5ccccc5)CC4)ncn3n2)cc1,inactive

row,SMILES,outcome
1,O=c1[nH]c(Nc2nc3ccccc3o2)nc2c1CCCC2,inactive
2,Cc1cccc(C)c1Nc1nc2ccccc2o1,inactive
3,COc1ccc(-n2c(C)c(C(C)=O)c3cc(OC(C)=O)ccc32)cc1,inactive
4,CC(=O)Nc1ccc(OCCCNC(=O)c2c(-c3ccccc3)noc2C)cc1,inactive
5,COc1ccccc1NC(=O)Cn1nnc(-c2ccccc2NS(=O)(=O)c2ccccc2)n1,inactive
6,CCN(CC)Cc1cc(Nc2ccnc3cc(Cl)ccc23)ccc1O,inactive
7,O=C1CSC(=S)N1Cc1ccccc1,inactive
8,CC(=O)O[C@H]1CC[C@@]2(C)C(=CC[C@H]3[C@@H]4CC[C@H](C(C)=O)[C@@]4(C)CC[C@@H]32)C1,inactive
9,Cc1ccc(N=c2c([N+](=O)[O-])nn(-c3ccc4c(c3)OCCO4)n2O)cc1F,inactive
10,COCCNC(=O)C(=O)NCC1OCCN1C(=O)c1ccc(Cl)cc1 (centres undefined),inactive
11,CCCn1c(C)cc(C(=O)COC(=O)c2ccc[nH]c2=O)c1C,inactive
12,COc1cc2oc(=O)cc(-c3ccc(-c4ccc(N(C)C)cc4)cc3)c2c(OC)c1OC,inactive
13,Cc1nn(CCCC(=O)Nc2cccnc2Cl)c(C)c1[N+](=O)[O-],inactive
14,Cc1sc2nc(SCC(=O)OC(C)C)n(C)c(=O)c2c1C,inactive
15,COCCn1c(C)cc(C(=O)COC(=O)c2n[nH]c3ccccc23)c1C,inactive
16,Cc1nn(C(C)(C)C)c(C)c1/C=N/OC(=O)Nc1ccc(Cl)c(Cl)c1,inactive
17,CCCCCCCCOC(=O)/C=C/c1c(C)[nH]c(=O)[nH]c1=O,inactive
18,COC(=O)c1ccc(COc2ccccc2/C=C/C(=O)c2ccc(OCC(=O)O)cc2)cc1,inactive
19,CC(C)Oc1ccc(C(=O)Nc2nnc(SCC(=O)N3CCOCC3)s2)cc1,inactive
20,COC(=O)CCNc1ccc2c(c1)OCCO2,inactive
21,COc1ccc2[nH]c3c(=O)n(CCCCC(=O)N4CCC(C(N)=O)CC4)c(=S)[nH]c3c2c1,inactive
22,Cc1c(/C(O)=C2/C(=O)C(=O)N(CCN3CCOCC3)C2c2ccccn2)cnn1-c1ccccc1 (centres undefined),inactive
23,O=[N+]([O-])c1cc(/C=N\O)ccc1Oc1ccc(F)cc1,inactive
24,O=[N+]([O-])c1ccc(/C=N/Nc2cc(Cl)nc(-c3ccccc3)n2)cc1,inactive
25,CCOc1ccc(Nc2ncnc3ccc([N+](=O)[O-])cc23)cc1,inactive
26,COc1ccc(NC(=O)COC(=O)/C=C/c2ccc(OC)c(S(=O)(=O)N3CCOCC3)c2)cc1,inactive

row,SMILES,outcome
1,Cc1nc(N)nc(N)c1/C=C/C(C)(C)c1ccc(Cl)cc1,inactive
2,COc1cc2cc(C(=O)N3CCN(c4ccccc4OC)CC3)[nH]c2cc1OC,inactive
3,Cc1ccc(C(=O)NCCc2cccs2)cc1,inactive
4,C=CCN1CCc2cc(O)c(O)cc2C(c2ccccc2)C1 (centres undefined),inactive
5,CCON1C(=O)C2(CCCCC2)C(=O)C12C=CCCC2 (centres undefined),inactive
6,Cc1nc(C)n(C(C)CNC(=O)c2ccco2)n1 (centres undefined),inactive
7,COc1ccc(C(c2sc3nc(C)nn3c2O)N2CCC(C(N)=O)CC2)cc1OC (centres undefined),inactive
8,Cc1cc(C(=O)COc2cccnc2[N+](=O)[O-])c(C)n1-c1ccccc1F,inactive
9,O=C(NCCc1cn2ccccc2n1)C1CCCCC1,inactive
10,COc1ccc(-c2cc3nc(-c4ccccc4)cc(N4CCCC(O)C4)n3n2)cc1 (centres undefined),inactive
11,O=C(CCc1ccccc1Cl)N1CCN(S(=O)(=O)c2ccccc2)CC1,inactive
12,CC[C@]1(C(=O)OC)[C@H]2C(=O)N(Cc3ccccc3)C(=O)[C@H]2[C@H]2CN=C(SCc3ccc(Cl)cc3)N21,inactive
13,CCc1sc(C(=O)Nc2ncccc2O)cc1C,inactive
14,CCn1nc(C(=O)Nc2nc(-c3ccccn3)cs2)c2ccccc2c1=O,inactive
15,Cc1ccc2oc(C(=O)Nc3ccc(S(=O)(=O)Nc4onc(C)c4C)cc3)c(C)c2c1,inactive
16,CCC(C)(C)NC(=O)C(c1ccc(F)cc1)N(CCOC)C(=O)CCC(=O)Nc1nccs1 (centres undefined),inactive
17,CCOC(=O)c1c(NC(=O)C2C3CCC(O3)C2C(=O)O)sc(C)c1-c1ccc(F)cc1 (centres undefined),inactive
18,CC1CCc2nc(N)c(C#N)c(-c3cccnc3)c2C1 (centres undefined),inactive
19,CCSC1=C(C#N)C(c2ccc(C)o2)CC(=O)N1 (centres undefined),inactive
20,Cc1cc(=O)[nH]c(=S)[nH]1,inactive
21,COc1ccc(S(=O)(=O)N2CCN(C(=S)NCC3CCCO3)CC2)cc1OC (centres undefined),inactive
22,CCOc1ccc(N/C=C/C(=O)c2ccccc2)cc1,inactive
23,Cc1c(NC(=O)c2cccc(NC(=O)COc3ccccc3C#N)c2)c(=O)n(-c2ccccc2)n1C,inactive
24,Cn1cc(S(=O)(=O)N2CCN(C(=O)c3ccco3)CC2)c(=O)n(C)c1=O,inactive
25,CSc1oc(-c2ccc(F)cc2)nc1S(=O)(=O)c1ccc(F)cc1,inactive
26,C=CCN1CCN(C(CC(C)C)c2nnnn2CCOC)CC1 (centres undefined),inactive
